Laboratory results: PubChem BioAssay AID1159580 (chemical genetic matrix, 2015)
Hit rate of the full screen: of about 5,500 compounds, about 2,000 (36%) were called active. Roughly 18% stayed inconclusive and do not appear here. Cut-off read from the data, not from the text of the source: active = normalized growth mostly below about 0.91 (no sharp cut-off); inconclusive = no clear call, values can overlap the other calls; inactive = mostly above about 0.92. The list shows a part of the results.

Test: chemical genetic growth profiling, strain panel (AID 1159580);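 note: tested at 20 µM; growth read once vehicle control cultures reached saturation at 30 °C; 1 = growth at the plate median or of vehicle wells; lower values mean less growth of the strain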
Settings: growth OD

Measured: normalized growth

Nc1ccc(S(=O)(=O)Nc2ccccn2)cc1
inactive: S. cerevisiae deletion strains, locus YKL009W, strain mrt4, hits give low values 0.993 | S. cerevisiae deletion strains, locus YKL068W, hits give low values 0.991 | S. cerevisiae deletion strains, locus YKL085W, strain MDH1 (second series), hits give low values 0.982 | S. cerevisiae deletion strains, locus YKL085W, strain MDH1, hits give low values 0.982 | S. cerevisiae deletion strains, locus YKL160W, strain elf1, hits give low values 1.02 | S. cerevisiae deletion strains, locus YKL190W, strain CNB1, hits give low values 1.01 | S. cerevisiae deletion strains, locus YKR001C, strain vps1, hits give low values 0.995 | S. cerevisiae deletion strains, locus YKR026C, strain gcn3, hits give low values 1.02 | S. cerevisiae deletion strains, locus YKR091W, strain srl3, hits give low values 1.01 | S. cerevisiae deletion strains, locus YLL001W, strain dnm1, hits give low values 1.03 | S. cerevisiae deletion strains, locus YLL026W, hits give low values 1.02 | S. cerevisiae deletion strains, locus YLL041C, strain sdh2, hits give low values 1.01 | S. cerevisiae deletion strains, locus YLR027C, strain aat2, hits give low values 1.01 | S. cerevisiae deletion strains, locus YLR039C, strain RIC1, hits give low values 1.03 | S. cerevisiae deletion strains, locus YLR058C, strain SHM2, hits give low values 1.01 | S. cerevisiae deletion strains, locus YLR102C, strain apc9, hits give low values 0.993 | S. cerevisiae deletion strains, locus YLR113W, strain HOG1, hits give low values 0.976 | S. cerevisiae deletion strains, locus YLR221C, strain rsa3, hits give low values 0.993 | S. cerevisiae deletion strains, locus YLR258W, strain gsy2, hits give low values 1 | S. cerevisiae deletion strains, locus YLR262C, strain YPT6 (second series), hits give low values 1.03 | S. cerevisiae deletion strains, locus YLR262C, strain YPT6, hits give low values 1.04 | S. cerevisiae deletion strains, locus YLR268W, strain sec22, hits give low values 0.944 | S. cerevisiae deletion strains, locus YLR320W, strain mms22, hits give low values 0.985 | S. cerevisiae deletion strains, locus YLR330W, strain CHS5, hits give low values 1 | S. cerevisiae deletion strains, locus YLR342W, strain FKS1 (second series), hits give low values 0.985 | S. cerevisiae deletion strains, locus YLR342W, strain FKS1, hits give low values 1.01 | S. cerevisiae deletion strains, locus YLR357W, strain rsc2, hits give low values 0.996 | S. cerevisiae deletion strains, locus YLR370C, strain arc18, hits give low values 1.01 | S. cerevisiae deletion strains, locus YLR371W, strain rom2, hits give low values 0.99 | S. cerevisiae deletion strains, locus YLR384C, strain iki3, hits give low values 1.01 | S. cerevisiae deletion strains, locus YLR418C, strain cdc73, hits give low values 0.985 | S. cerevisiae deletion strains, locus YML016C, strain PPZ1, hits give low values 1.01 | S. cerevisiae deletion strains, locus YML032C, strain rad52, hits give low values 0.97 | S. cerevisiae deletion strains, locus YML120C, strain ndi1, hits give low values 1.01 | S. cerevisiae deletion strains, locus YML124C, strain tub3, hits give low values 1 | S. cerevisiae deletion strains, locus YMR058W, strain fet3, hits give low values 1.03 | S. cerevisiae deletion strains, locus YMR078C, strain ctf18, hits give low values 0.989 | S. cerevisiae deletion strains, locus YMR125W, strain sto1, hits give low values 1.01 | S. cerevisiae deletion strains, locus YMR129W, hits give low values 1.01 | S. cerevisiae deletion strains, locus YMR205C, strain PFK2, hits give low values 1.01 | S. cerevisiae deletion strains, locus YMR223W, strain ubp8, hits give low values 1.01 | S. cerevisiae deletion strains, locus YMR231W, strain pep5, hits give low values 1.01 | S. cerevisiae deletion strains, locus YMR263W, strain SAP30, hits give low values 1.01 | S. cerevisiae deletion strains, locus YMR307W, strain GAS1, hits give low values 1.02 | S. cerevisiae deletion strains, locus YNL067W, strain RPL9B, hits give low values 1.01 | S. cerevisiae deletion strains, locus YNL071W, strain lat1, hits give low values 0.998 | S. cerevisiae deletion strains, locus YNL128W, strain TEP1, hits give low values 1.01 | S. cerevisiae deletion strains, locus YNL153C, strain GIM3, hits give low values 1.01 | S. cerevisiae deletion strains, locus YNL183C, strain NPR1, hits give low values 0.945 | S. cerevisiae deletion strains, locus YNL209W, strain ssb2, hits give low values 1.01 | S. cerevisiae deletion strains, locus YNL233W, strain BNI4, hits give low values 1 | S. cerevisiae deletion strains, locus YNL248C, strain rpa49, hits give low values 0.985 | S. cerevisiae deletion strains, locus YNL250W, strain rad50, hits give low values 0.988 | S. cerevisiae deletion strains, locus YNL271C, strain bni1, hits give low values 0.998 | S. cerevisiae deletion strains, locus YNL298W, strain CLA4, hits give low values 0.988 | S. cerevisiae deletion strains, locus YNL307C, strain MCK1, hits give low values 0.997 | S. cerevisiae deletion strains, locus YNL322C, strain KRE1 (second series), hits give low values 1.01 | S. cerevisiae deletion strains, locus YNL322C, strain KRE1, hits give low values 1 | S. cerevisiae deletion strains, locus YNR049C, strain mso1, hits give low values 1.02 | S. cerevisiae deletion strains, locus YNR052C, strain pop2, hits give low values 0.991 | S. cerevisiae deletion strains, locus YOL006C, strain TOP1, hits give low values 1.05 | S. cerevisiae deletion strains, locus YOL012C, strain htz1 0.921 | S. cerevisiae deletion strains, locus YOL147C, strain pex11, hits give low values 1 | S. cerevisiae deletion strains, locus YOR001W, strain rrp6, hits give low values 1.02 | S. cerevisiae deletion strains, locus YOR061W, strain CKA2, hits give low values 1.01 | S. cerevisiae deletion strains, locus YOR069W, strain VPS5, hits give low values 1.01 | S. cerevisiae deletion strains, locus YOR070C, strain gyp1, hits give low values 1 | S. cerevisiae deletion strains, locus YOR080W, strain dia2, hits give low values 1.02 | S. cerevisiae deletion strains, locus YOR083W, strain WHI5, hits give low values 0.991 | S. cerevisiae deletion strains, locus YOR106W, strain vam3, hits give low values 1.04 | S. cerevisiae deletion strains, locus YOR136W, strain idh2, hits give low values 0.992 | S. cerevisiae deletion strains, locus YOR144C, strain elg1, hits give low values 0.989 | S. cerevisiae deletion strains, locus YOR184W, strain ser1, hits give low values 0.993 | S. cerevisiae deletion strains, locus YOR231W, strain MKK1, hits give low values 0.986 | S. cerevisiae deletion strains, locus YOR265W, strain rbl2, hits give low values 1.01 | S. cerevisiae deletion strains, locus YOR270C, strain vph1, hits give low values 1.01 | S. cerevisiae deletion strains, locus YOR290C, strain snf2, hits give low values 0.997 | S. cerevisiae deletion strains, locus YOR316C, strain cot1, hits give low values 0.994 | S. cerevisiae deletion strains, locus YPL051W, strain arl3, hits give low values 1.01 | S. cerevisiae deletion strains, locus YPL078C, strain atp4, hits give low values 1.02 | S. cerevisiae deletion strains, locus YPL106C, strain sse1, hits give low values 0.975 | S. cerevisiae deletion strains, locus YPL240C, strain hsp82, hits give low values 1.02 | S. cerevisiae deletion strains, locus YPL256C, strain CLN2, hits give low values 0.968 | S. cerevisiae deletion strains, locus YPR119W, strain clb2, hits give low values 0.975 | S. cerevisiae deletion strains, locus YPR141C, strain kar3, hits give low values 0.99 | S. cerevisiae deletion strains, locus YPR163C, strain tif3, hits give low values 0.993 | S. cerevisiae deletion strains, locus YPR167C, strain met16, hits give low values 0.986 | S. cerevisiae deletion strains, strain wtn01, hits give low values 0.998 | S. cerevisiae strains, strain wild type, hits give low values 1.01
